# Screening data: PubChem BioAssay, several laboratories
# This is a sample that favours compounds with a hit; in the whole collection about 4.7% have one here.
# tim23-1 inh: growth inhibitors of tim23-1 mutant yeast | inhibition, % at 20 µM | 1.3% of 330,000 active | S. cerevisiae tim23-1 growth, BacTiter-Glo luminescence, 24 h;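 active = growth inhibition of the mutant yeast at or above 50%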;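 note: temperature-sensitive mutant grown at 25 °C; plate controls were DMSO-treated mutant yeast for no effect and medium wells lacking yeast for full effect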
# TIM10 inh: growth inhibitors of TIM10 yeast strain. S. cerevisiae TIM10 strain growth, BacTiter-Glo luminescence, 24 h. inhibition, % at 10 µM. 1.4% of 330,000 active;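 active = inhibition of 40% or more at the single tested concentration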;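 note: wild-type TIM10 isogenic control strain grown at permissive 25 °C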
# tim10-1 inh: inhibits growth of tim10-1 mutant yeast | AID 463190 | inhibition, % at 20 µM | 2.2% of 330,000 active | S. cerevisiae tim10-1 ts strain growth, BacTiter-Glo, 24 h;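 active = inhibition of at least 40%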;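 note: mutant grown at 25 °C; 0% = DMSO wells with yeast and 100% = wells holding no yeast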
# EBI2 block: antagonists of human EBI2 receptor; 0.81% of 360,000 active; AID 651636; EBI2 beta-arrestin recruitment, luminescence, 7a,25-OHC stimulated; inhibition, % at 5 µM; P32249; in the data active = inhibition above about 38%;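 note: enzyme fragment complementation signal reports receptor beta-arrestin coupling in cells; 0% = agonist plus DMSO wells and 100% = wells without agonist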
# Target sequence (P32249 whole entry, looked up, the tested form may be a part): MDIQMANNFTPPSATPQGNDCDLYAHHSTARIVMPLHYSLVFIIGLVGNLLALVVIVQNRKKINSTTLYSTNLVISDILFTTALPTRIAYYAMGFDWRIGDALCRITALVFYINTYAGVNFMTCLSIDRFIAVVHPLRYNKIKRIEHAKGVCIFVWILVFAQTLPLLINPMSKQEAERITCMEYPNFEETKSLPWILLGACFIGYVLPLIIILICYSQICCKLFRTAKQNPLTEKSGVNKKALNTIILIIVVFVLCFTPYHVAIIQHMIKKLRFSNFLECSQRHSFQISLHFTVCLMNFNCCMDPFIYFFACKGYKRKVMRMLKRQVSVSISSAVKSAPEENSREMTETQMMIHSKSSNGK
# PfHsp90 yeast 2: inhibits growth of yeast expressing Plasmodium falciparum Hsp90; 0.32% of 310,000 active; S. cerevisiae expressing PfHsp90, BacTiter-Glo ATP, 48 h; yeast lacking PDR1 and PDR3 efflux regulators; inhibition, % at 9.4 µM; AID 504621;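 active = every replicate shows inhibition above about 80%, whatever the replicate mean, limit read from the data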;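 note: 0% = DMSO neutral controls and 100% = 20 µM radicicol positive controls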
# SKKanGAS inh: blocks kanamycin growth of S. pyogenes SKKanGAS strain | BacTiter-Glo, 6 h | inhibition, % at 7.5 µM | 1.3% of 300,000 active | AID 1662;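 active = mean replicate score, as percent of positive control median, at least 50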;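 note: strain carries kanamycin resistance gene driven by streptokinase promoter and grows in 40 µg/ml kanamycin; loss of luminescence reflects streptokinase promoter inhibition or plain growth inhibition; 0% = median of DMSO wells and 100% = positive control at its reference dose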
# * marks the source's active call; other numbers are inactive results; nt = not tested or not shown.
SMILES,tim23-1 inh,TIM10 inh,tim10-1 inh,EBI2 block,PfHsp90 yeast 2,SKKanGAS inh
O=C(Cc1ccccc1)N/N=C/c1cc(Br)cc(Br)c1O,25.5,38.1,34.3,12.1,-4.3,112.1*
COc1ccc(/C=N/NC(=O)CCn2cnc(-c3ccccc3)c2-c2ccccc2)cc1,32.5,29.8,32.6,-14.6,15.7,105.4*
COc1ccc(/C=c2\s/c(=C/C(=O)c3ccc(C)cc3)[nH]c2=O)cc1OC,22.4,3.8,17.0,16.0,-36.2,61.8*
CN(C(=O)c1cccc(NC(=O)Cc2ccc(NC(=O)C3CCN(C(=O)CCc4ccccc4)CC3)cc2)c1)C1CCC1,nt,nt,nt,11.2,-1.6,nt
Cc1cccc(N2C(=O)C(O)=C(C(=O)c3cccs3)C2c2cccc(Oc3ccccc3)c2)n1 (stereo not drawn),7.1,11.5,12.0,-4.5,-13.7,65.5*
Cc1cc2c(=O)n(Cc3ccco3)c(SCC(=O)N3CCCc4ccccc43)nc2s1,41.6,25.1,31.1,3.4,2.6,58.1*
COc1ccc(C(=O)Oc2ccc(C(=S)N3CCCC3)cc2)cc1OC,18.0,3.9,37.8,nt,nt,1.8
Cc1cccc(C)c1N/C=C/c1onc(C)c1[N+](=O)[O-],1.5,-7.5,1.7,11.1,12.9,-2.3
Cc1onc(-c2ccccc2Cl)c1C(=O)NCc1nnnn1-c1ccc(F)c(F)c1,nt,nt,nt,-1.5,nt,nt
Cc1ccc(N2C(N)=C(C#N)C(c3cc(CN4CCOCC4)cs3)C3=C2CC(C)(C)CC3=O)cc1 (stereo not drawn),22.6,-13.9,4.9,1.7,nt,0.4
N#C/C(=C(/O)c1ccc2c(c1)OCO2)c1nc2cc(C(F)(F)F)ccc2s1,-0.5,13.6,-1.0,13.2,-6.6,51.6*
CCC(C)Sc1cc(-c2nc3ccc(C)cn3c2NCc2ccccc2)ccc1OC (stereo not drawn),nt,nt,nt,-16.0,13.3,74.4*
Cc1ccc(C(=O)NNC(=O)CCCN2C(=O)/C(=C/c3ccccc3Cl)SC2=S)cc1,-13.5,8.1,8.2,65.5*,20.5,12.6
Cc1ccc(S(=O)(=O)Nc2ccc3ccccc3c2[N+](=O)[O-])cc1,nt,nt,nt,7.2,115.4*,nt
O=S(=O)(c1cccc(-c2csc(-c3cccnc3)n2)c1)N1CCCCC1,29.3,13.2,25.9,25.3,2.7,3.1
Cn1nnnc1SCc1cc(=O)n2ccsc2n1,-7.5,1.7,-11.3,-5.5,3.5,13.7
COc1ccc(CC(=O)O/N=C(\N)Cc2ccc(OC)cc2)cc1,3.9,0.9,10.1,5.1,-7.8,2.2
CCCCCCC(=O)N(O)C1CC(=O)N(c2ccc(Cl)cc2)C1=O (stereo not drawn),36.5,12.1,23.6,-6.8,110.3*,3.7
COc1ccc(S(=O)(=O)Nc2ccccc2C(=O)NCc2cccnc2)cc1OC,13.7,0.1,11.7,1.3,-8.5,-0.7
Cc1ccc(N(CCC#N)C(=O)COC(=O)C2=COCCO2)cc1,-1.1,3.0,-5.9,-2.7,-14.8,0.3
CCn1cc(C(=O)NC(=S)Nc2ccccc2[N+](=O)[O-])cn1,23.5,12.1,26.2,-4.4,16.7,6.5
C=C1C[C@H]2[C@@H]3CCc4cc(OC)ccc4[C@H]3CC[C@]12C,9.8,4.7,-6.0,10.8,19.1,76.4*
Oc1ccc(N=Nc2ccc3c(c2)OCO3)c2ccccc12,15.6,-16.8,-9.1,nt,nt,88.2*
C/C(=N\NC(=O)c1ccc(-c2ccccc2)cc1)C1C(=O)c2ccccc2C1=O,8.9,5.3,7.0,7.0,39.9,129.8*
CCN1C(=O)[C@H]2[C@@H](c3ccc(Cl)cc3)N3C(=O)CN(CC4CC4)C(=O)[C@@]3(Cc3ccccc3)[C@H]2C1=O,-11.5,-0.9,-6.7,2.1,-7.6,3.4
SMILES,tim23-1 inh,TIM10 inh,tim10-1 inh,EBI2 block,PfHsp90 yeast 2,SKKanGAS inh
CC(=O)Oc1c(I)cc(I)cc1C(=O)Nc1ccc(Cl)cc1,42.1,-2.5,36.8,-0.5,nt,124.4*
O=C(CNC(=O)c1ccco1)NCc1nc2ccccc2[nH]1,2.9,2.7,1.2,7.7,-23.6,50.7*
CCc1ccc(N2CC(C(=O)Nc3ccc4c(c3)OCCO4)CC2=O)cc1 (stereo not drawn),32.6,-4.5,19.8,-0.1,24.5,1.0
CC(=O)c1ccc(S(=O)(=O)N(C)CCCC(=O)NCc2ccc3c(c2)OCO3)cc1,23.1,5.7,13.4,6.1,nt,nt
CCOC(=O)c1c(N)sn(-c2ccccc2)c1=S,7.7,-5.1,2.8,-17.9,8.2,9.0
Cc1ccc(C(c2nnnn2CCc2ccccc2)N2CCSCC2)cc1 (stereo not drawn),24.1,34.1,31.0,19.2,1.4,-2.2
COc1cc2nc(C3CCC3)nc(N3CCN(c4ccccn4)CC3)c2cc1OC,35.3,21.3,7.7,52.5*,-2.1,7.3
COc1cnc(-c2ccccn2)nc1Oc1c(C)cccc1C,29.0,27.9,20.5,2.7,-19.4,56.8*
CCCC(=O)Oc1c(S(=O)(=O)c2ccc(C)cc2)c(C)nn1C(C)(C)C,42.3,13.2,12.1,-1.8,2.9,-1.9
Cc1cc(C(=O)c2ccc(Cl)cc2)c(NC(=O)CCl)s1,37.0,8.0,36.5,-0.1,-21.1,-5.0
CC(=O)Nc1ccc(-c2csc(N/N=C(/C)c3ccccc3)n2)cc1,31.1,21.9,37.9,1.5,14.9,-3.8
Cc1ccc(/C=N\NC(=O)/C(=C\Nc2nccc(C)n2)NC(=O)c2ccccc2)cc1,4.0,6.0,4.2,0.6,9.3,-2.6
COc1ccc2c(c1)C=C(C(=O)NCc1ccc(Cl)cc1)CO2,35.0,-14.8,26.9,17.0,98.1*,7.0
Cc1nc2c(C(=O)Nc3ccc(N4CCCC(O)C4)cc3)snc2c(=O)[nH]1 (stereo not drawn),-28.3,-25.6,-13.0,-0.9,1.5,59.0*
CC(C)OC(=O)c1ccc2ccc(-c3ccccc3)nc2c1,nt,nt,nt,15.2,nt,nt
COc1cccc(C(c2nnnn2Cc2ccco2)N2CCN(Cc3ccccc3)CC2)c1OC (stereo not drawn),20.3,4.9,26.9,9.3,18.0,-1.3
O=C(c1ccc(S(=O)(=O)N2CCOCC2)cc1)N(c1cccc(Cl)c1)C1C=CS(=O)(=O)C1 (stereo not drawn),4.2,-11.6,7.2,-8.9,-6.8,-1.5
CC(C)(C)c1csc(NNC(=O)c2ccc(Cl)cc2)n1,40.7,18.3,-13.3,2.8,4.3,90.1*
O=C(OCc1ccccc1)c1ccc(NCc2cc(O)ccc2O)cc1,nt,nt,nt,-4.7,107.7*,nt
O=C(Nc1ccc(Cl)cn1)c1ccccc1[N+](=O)[O-],-10.4,17.8,-2.1,3.0,-6.9,-9.5
COc1ccc(/C=C2\Sc3ccc(C(=O)NC4CC4)cc3N(C)C2=O)cc1OC,16.4,18.4,1.9,7.2,17.1,70.3*
NC1CCN(c2cccc(Cl)n2)CC1,4.0,2.1,-0.6,nt,nt,-2.8
O=C(NCc1nc2ccccc2[nH]1)C1=C[C@H](c2ccc(C(F)(F)F)cc2)C[C@H](OCCCCO)O1,21.7,-2.5,11.0,14.6,-11.4,-1.9
